In PubChem BioAssay (EPA / NIEHS) one finds outcome and AC50 data, which are given here for 21 molecules.

SMILES strings stand for the structures. “And” between values parts separate entries of the source, which are not always exact repeats. Equal values may be shown once. Inconclusive results are not listed. The source made the active and inactive calls. Rule for the calls, unless noted: active = hit-call score of the fitted dose curve at least 0.9, where 1 is the maximum; inactive = score below 0.9.

The test system of test [1] is IYD (gene 389434). As to the kind of experiment: CCTE_GLTED_hIYD: CCTE's human Iodotyrosine Deiodinase (xIYD) Inhibition Assay, Great Lakes Toxicology and Ecology Division (GLTED) Lab (AID 2284317; active = hit-call score of the fitted dose curve at least 0.9, where 1 is the maximum;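 note: cell-free human IYD enzyme made in baculovirus insect cells; iodide freed from monoiodotyrosine measured by cerium arsenite color change at 420 nm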). In a few lines:
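Cell-free; baculovirus/insect-cell hIYD + MIT substrate + chemical, 3 h. Dowex column cleanup, then Ce4+/As3+ Sandell-Kolthoff read at A420 nm. Triplicate plates; normalized to 3-nitro-L-tyrosine (positive) and DMSO/NaOH (solvent).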

Test [2] is described as follows: CCTE_Deisenroth_5AR_NBTE_donor: CCTE's 5alpha-reductase NanoBRET Target Engagement Assay […], Deisenroth Lab (AID 2284319). The note with it: actives raise or lower the signal. In outline: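 SRD5A2-NanoLuc, HEK293T, 20 h expression. Chemical 10 nM - 29.9 uM, 8 conc, duplicate; 3 h preincubation + 2 h testosterone tracer. Nano-Glo substrate plus extracellular NanoLuc inhibitor; donor lum 460 nm. DMSO baseline, bidirectional fit.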

The nature of test [3]: CCTE_Deisenroth_5AR_NBTE_acceptor: CCTE's 5alpha-reductase NanoBRET Target Engagement Assay - Autofluorescence Screen, Deisenroth Lab (AID 2284321).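 Note: compound fluorescence in the acceptor channel under 460 nm excitation flags autofluorescence artifacts.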 The conditions noted are these: actives raise or lower the signal. In a few lines: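 HEK293T cell-based NanoBRET assay read 5 h after dosing; this acceptor channel serves as an autofluorescence artifact screen. Chemicals at nominal 100 uM were scanned in three independent runs (n=3), excitation 460 nm. Fitting was bidirectional versus DMSO baseline.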
A general note: BRET reads energy transfer from a luciferase to a nearby fluorophore.

Test [4] relates to SRD5A2 (gene 6716). As to the kind of experiment: CCTE_Deisenroth_5AR_NBTE_ratio: CCTE's 5alpha-reductase NanoBRET Target Engagement Assay - Ratio, Deisenroth Lab (AID 2284322). The conditions noted are these: actives raise or lower the signal. In outline:
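SRD5A2-NanoLuc HEK293T; cmpd 10 nM-29.9 uM, 3 h preinc + testosterone tracer 2 h; NanoBRET ratio 650/460; bidirectional fit vs DMSO.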

Read-out in test [5]: CD69, CD69 (gene 969)
As to the kind of experiment: BSK_LPS_CD69: BioMAP Diversity Plus: LPS Assay for CD69 Biomarker Activity (AID 2284303). The note with it: primary human HUVEC with PBMC. In outline: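 CD69 surface levels were read by ELISA after 24 h chemical treatment of an LPS-stimulated HUVEC plus PBMC co-culture; positive-direction fit against DMSO vehicle.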

In test [6] the test system is TTR (gene 7276). As to the kind of experiment: CCTE_GLTED_hTTR_0.5uM: CCTE's human Transthyretin (hTTR) Inhibition Assay, with 0.5uM TTR, Great Lakes Toxicology and Ecology Division (GLTED) Lab (AID 2284320). In outline: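 Probe (ANSA) displacement from 0.5 uM human transthyretin was followed by fluorescence (ex 380, em 475) after a 2 h incubation with chemical. Activity was scored as signal loss and fitted positively relative to DMSO.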

Test [7] in a line: CCTE_Mundy_HCI_iCellGluta_NOG_NeuriteLength: CCTE's Neurite Outgrowth Assay in iCellGluta cells for Neurite Length, Mundy Lab (AID 2284318; active = hit-call score of the fitted dose curve at least 0.9, where 1 is the maximum). In a few lines:
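Automated high-content imaging of betaIII-tubulin (Alexa Fluor-488) and Hoechst-stained cells gave neurite length, normalized to the DMSO baseline.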

With `CC(Cc1ccc(O)c(O)c1)C(C)Cc1ccc(O)c(O)c1` (configuration not stated), the outcome in test [1] was inactive. The AC50 (as a rule, the concentration giving half of the maximal activity seen) in test [2] was 64.7 µM (active); in test [3], 50 µM (active); in test [4], 93.7 µM (active).
As to `O=C(O)C(F)(F)C(F)(F)C(F)(F)C(F)(F)C(F)(F)C(F)(F)C(F)(F)C(F)(F)C(F)(F)C(F)F`, the AC50 was 37.8 µM (active) and 27.9 µM (active) in test [5]; 73.5 µM (active) in test [1]; 1.03 µM (active) in test [6].
`FC(F)(F)C(F)(F)C(F)(F)C(F)(F)C(F)(F)C(F)(F)C(F)(F)C(F)(F)F`: the result in test [5] and in test [7] was inactive.
Take `O=C(OCCOCCOCCOC(=O)c1ccccc1)c1ccccc1`: the molecule was classed as inactive in test [2], in test [3] and in test [4].
Take `OCC(F)(F)C(F)(F)C(F)(F)C(F)(F)C(F)(F)C(F)F`: in test [5], the result was inactive. Further, in test [6], the AC50 was 33.2 µM (active).
Consider `O=C(O)C(F)(F)C(F)(F)C(F)(F)F`, for which the result in test [5] and in test [7] was inactive. The AC50 in test [6] was 31.9 µM (active).
In the case of `FC(F)(I)C(F)(F)C(F)(F)C(F)(F)I`, the result in test [5] was inactive. For the same molecule, the AC50 in test [6] is 3.74 µM (active).
Take `O=C(CC(=O)C(F)(F)C(F)(F)F)C(F)(F)F`: the outcome in test [5] and in test [7] was inactive. In test [6], the half-maximal activity concentration (AC50) is 3 µM (active).
In the case of `N=C(N)C(F)(F)C(F)(F)C(F)(F)C(F)(F)C(F)(F)C(F)(F)C(F)(F)F`, the AC50 in test [5] is 45 µM (active) and 14.9 µM (active); in test [6], 4.85 µM (active). The outcome in test [7] was inactive.
On to `OCC(F)(F)C(F)(F)C(F)(F)F`, for which the result in test [5] and in test [7] was inactive.
In the case of `FC(F)(F)C(F)(F)C(F)(F)C(F)(F)C(F)(F)C(F)(F)CC1CO1` (configuration not stated), the result in test [5] and in test [7] was inactive.
As for `C=C(C)C(=O)OCC(F)(F)C(F)(F)C(F)(F)F`, the outcome in test [5] and in test [7] was inactive.
For `O=C(O)C(F)(F)C(F)(F)C(F)(F)C(F)(F)C(F)(F)C(F)(F)C(F)(F)C(F)(F)C(F)(F)C(F)(F)C(F)(F)C(F)(F)F`, the outcome in test [5] was inactive. In addition, the half-maximal activity concentration (AC50) in test [6] is 11.6 µM (active).
`OCC(F)(F)C(F)(F)C(F)(F)C(F)F`: the result in test [5] and in test [7] was inactive.
Regarding `OCC(F)(F)C(F)(F)C(F)(F)C(F)(F)C(F)(F)C(F)(F)F`, the outcome in test [5] was inactive. The half-maximal activity concentration (AC50) in test [6] is 36.8 µM (active).
Take `FC(F)(F)C(F)(F)C(F)(F)CI`: the outcome in test [5] and in test [7] was inactive.
For `O=C(O)C(F)(F)C(F)(F)C(F)(F)C(F)(F)C(F)(F)C(F)(F)C(F)(F)C(F)(F)C(F)(F)C(F)(F)C(F)(F)C(F)(F)C(F)(F)F`, the result in test [5] was inactive. The AC50 in test [6] is 10.3 µM (active).
As to `FC(F)(F)C(F)(F)C(F)(F)C(F)(F)C(F)(F)C(F)(F)C(F)(F)C(F)(F)CCS`, the outcome in test [5] and in test [7] was inactive.
As for `OCCCC(F)(F)C(F)(F)C(F)(F)C(F)(F)C(F)(F)C(F)(F)C(F)(F)F`, in test [5], the AC50 was 52.1 µM (active) and 51.7 µM (active). In addition, the molecule was called inactive in test [7].
For the molecule `O=S(=O)(O)C(F)(F)C(F)(F)C(F)(F)C(F)(F)C(F)(F)C(F)(F)C(F)(F)F`, the outcome in test [5] was inactive. For the same molecule, the half-maximal activity concentration (AC50) in test [1] is 100 µM (active); in test [6], 0.0773 µM (active).
Consider `CCN(Cc1cccc(S(=O)(=O)O)c1)c1ccc(C(=C2C=CC(=[N+](CC)Cc3cccc(S(=O)(=O)O)c3)C=C2)c2ccc(O)cc2S(=O)(=O)[O-])cc1`, for which the AC50 in test [1] was 66.1 µM (active); in test [3], 1.52 µM (active); in test [4], 1.56 µM (active). Besides, the molecule was called inactive in test [2].
